Assay results: ChEMBL document CHEMBL3988442, “University of Dundee, Small-Polar-MMV Screening Library” (2021)

Species: Homo sapiens
Experiment: To identify inhibition of the IFN signalling (Jak-Stat) pathway via expression of an eGFP reporter gene under the control of an IFN-stimulated response element (ISRE) containing MxA promoter.
Assay type: functional
Set-up: scale not given: direction of the effect not stated beside the values
Conditions: 30 µM

Structure (SMILES)	Percent Effect [%]
O=C(c1ccn[nH]1)N1CCCC(n2cncn2)C1 (stereo not given)	6.04
CN(c1ccncn1)C1CC2(CCN(C(=O)c3cccs3)C2)C1 (stereo not given)	11.6
CCC1(CO)CCCN(c2ncccc2C#N)C1 (stereo not given)	19.1
CCN(CC)C(=O)c1ccn(COc2cc(C)cc(C)c2)n1	41.2
CCCS(=O)(=O)NCC1CCOc2ccccc2C1 (stereo not given)	-3.37
Cc1ccc(C2CSCCN2C(=O)C2=CCCC2)o1 (stereo not given)	-24
CC(C)c1nc(C(=O)N2CCOCC2CC(=O)c2ccco2)c[nH]1 (stereo not given)	-8.33
Cc1nn(C)c(N2CCOCC2)c1CNC1CCc2ccccc2C1 (stereo not given)	8.26
CNc1nc(C(=O)N2CCCC(c3nccn3CC3CCC3)C2)cs1 (stereo not given)	0.132
Cc1cc(Nc2nc(C)cs2)nc(C2CCCCN2CCO)n1 (stereo not given)	-9.01
N#Cc1cccc(CN2CC[C@@H]3[C@@H]2CC(=O)N3Cc2cccnc2)c1	-10.2
O=C(NCCNc1ncccn1)N1CCSCC1	11.3
CN(C)CCn1c(=O)oc2ccc(NC(=O)C3CCCO3)cc21 (stereo not given)	5.49
CC(NC(=O)C1=NN(C)C(=O)CC1)c1ccc(Cl)cc1Cl (stereo not given)	16.3
CCn1c(=O)nc2n1C(=O)N(c1cccc(Cl)c1)C2	-10.2
O=C(c1ccc(Cl)o1)N1CCCN(Cc2cscn2)CC1	0.576
CC(N(C)Cc1nc2c(cnn2C)c(=O)[nH]1)C(C)(C)C (stereo not given)	24.6
CCc1noc(C2CCCCN2C(=O)c2nnc3ccccc3n2)n1 (stereo not given)	-16.9
Cc1cccc(N2CCN(C(=O)CN3CCN(CCO)CC3)CC2)c1	10.3
O=C(CCc1ccc(=O)[nH]n1)N1CCCC(COc2ccc(F)cc2)C1 (stereo not given)	5.9

Structure (SMILES)	Percent Effect [%]
O=C(Cc1ccccn1)N1CCN(CC2CC2)c2ncccc2C1	9.79
COc1cccc(C2CC(=O)Nc3nc(N4CCOCC4)sc32)c1OC (stereo not given)	-7.88
Cc1nccn1-c1cc(CNC(=O)C(C)(C)C)ccn1	-3.27
CNS(=O)(=O)c1ccc(C(=O)N2CCCC2c2ccccc2)o1 (stereo not given)	-6.57
Cc1csc(N2CCN(C(=O)Cc3ccsc3)CC2)n1	5.74
CN(Cc1cccc(F)c1)C(=O)CN1CCCC1CCc1ccccc1 (stereo not given)	-5.85
CN(CC1(O)CCCCC1)C1CCCN(Cc2noc(C3CC3)n2)C1 (stereo not given)	10.4
Cc1cnnn1Cc1ncn2c1CN(Cc1cccs1)CCC2	14.8
CC(C)C(=O)NCCNc1nccc(-c2cc(C(=O)O)ccn2)n1	2.74
COCCN1CCC(CN(CC2CCCO2)C(=O)COC)CC1 (stereo not given)	-0.94
CNC(=O)c1ccc(CN2CCC(N(C)Cc3noc(C)n3)C2)cc1 (stereo not given)	22.1
O=C([C@H]1CN(CCc2ccccc2)C[C@H]2OCC[C@@H]12)N1CCCO1	4.24
O=C(Cc1ccsc1)N1C[C@@H]2CN(Cc3ccoc3)CCO[C@@H]2C1	-8.8
Cn1c(Cn2cccn2)nnc1C1CCN(Cc2cccnc2N)CC1	12.7
Cc1cc(C)n(CC2CCCCN2CC(=O)Nc2cccnc2)n1 (stereo not given)	6.67
COCc1nc(C(=O)N2CCCCC2Cn2cccn2)cs1 (stereo not given)	-20.6
Cn1nnc2c1CCN(CC1CC1)C2COCc1ccccc1 (stereo not given)	-2.55
COCC(c1cccc(C(F)(F)F)c1)N(C)C(=O)c1ccncc1 (stereo not given)	26.2
Cc1ccc(C(=O)NC2CCN(Cc3noc(CC(C)C)n3)CC2)s1	29.7
CCN(C(=O)CS(=O)(=O)Cc1cc(Cl)c2c(c1)OCCCO2)C1CC1	8.01

These molecules were tested against T1, Tyrosyl-tRNA synthetase, putative (Trypanosoma cruzi (strain CL Brener)) (UniProt Q4DSP6) (assay: Trypanosoma cruzi tyrosyl tRNA synthetase (TcYRS) _High Tyrosine SOP). Conditions: 30 µM.
T1 sequence (whole entry): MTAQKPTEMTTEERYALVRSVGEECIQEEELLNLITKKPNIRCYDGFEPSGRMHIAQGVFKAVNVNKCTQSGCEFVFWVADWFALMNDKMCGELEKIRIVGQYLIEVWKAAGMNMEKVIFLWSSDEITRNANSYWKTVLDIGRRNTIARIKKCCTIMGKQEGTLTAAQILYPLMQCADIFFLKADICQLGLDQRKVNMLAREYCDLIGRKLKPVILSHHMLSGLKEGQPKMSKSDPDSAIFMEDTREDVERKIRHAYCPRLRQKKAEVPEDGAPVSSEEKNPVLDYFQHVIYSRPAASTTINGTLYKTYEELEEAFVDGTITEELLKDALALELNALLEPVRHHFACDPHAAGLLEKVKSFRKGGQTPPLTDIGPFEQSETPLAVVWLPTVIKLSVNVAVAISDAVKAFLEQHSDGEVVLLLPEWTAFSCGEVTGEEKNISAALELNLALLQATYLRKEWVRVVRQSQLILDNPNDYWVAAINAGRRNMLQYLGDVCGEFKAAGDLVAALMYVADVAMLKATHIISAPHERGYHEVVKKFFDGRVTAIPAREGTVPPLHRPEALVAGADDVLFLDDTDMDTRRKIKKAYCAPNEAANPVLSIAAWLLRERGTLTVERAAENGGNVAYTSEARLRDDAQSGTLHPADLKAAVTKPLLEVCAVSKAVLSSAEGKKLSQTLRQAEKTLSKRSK
Assay type: functional
Set-up: scale not given: direction of the effect not stated beside the values

Structure (SMILES)	Percent Effect [%]
O=C(c1ccn[nH]1)N1CCCC(n2cncn2)C1 (stereo not given)	2.08
CN(c1ccncn1)C1CC2(CCN(C(=O)c3cccs3)C2)C1 (stereo not given)	-6.45
CCC1(CO)CCCN(c2ncccc2C#N)C1 (stereo not given)	-1.59
CCN(CC)C(=O)c1ccn(COc2cc(C)cc(C)c2)n1	4.23
CCCS(=O)(=O)NCC1CCOc2ccccc2C1 (stereo not given)	0
Cc1ccc(C2CSCCN2C(=O)C2=CCCC2)o1 (stereo not given)	1.07
CC(C)c1nc(C(=O)N2CCOCC2CC(=O)c2ccco2)c[nH]1 (stereo not given)	5.32
Cc1nn(C)c(N2CCOCC2)c1CNC1CCc2ccccc2C1 (stereo not given)	9.36
CNc1nc(C(=O)N2CCCC(c3nccn3CC3CCC3)C2)cs1 (stereo not given)	6.45
Cc1cc(Nc2nc(C)cs2)nc(C2CCCCN2CCO)n1 (stereo not given)	4.3
N#Cc1cccc(CN2CC[C@@H]3[C@@H]2CC(=O)N3Cc2cccnc2)c1	3.19
O=C(NCCNc1ncccn1)N1CCSCC1	5.42
CN(C)CCn1c(=O)oc2ccc(NC(=O)C3CCCO3)cc21 (stereo not given)	8.2
CC(NC(=O)C1=NN(C)C(=O)CC1)c1ccc(Cl)cc1Cl (stereo not given)	2.15
CCn1c(=O)nc2n1C(=O)N(c1cccc(Cl)c1)C2	8.47
O=C(c1ccc(Cl)o1)N1CCCN(Cc2cscn2)CC1	6.67
CC(N(C)Cc1nc2c(cnn2C)c(=O)[nH]1)C(C)(C)C (stereo not given)	-1.98
CCc1noc(C2CCCCN2C(=O)c2nnc3ccccc3n2)n1 (stereo not given)	11.6
Cc1cccc(N2CCN(C(=O)CN3CCN(CCO)CC3)CC2)c1	9.38
O=C(CCc1ccc(=O)[nH]n1)N1CCCC(COc2ccc(F)cc2)C1 (stereo not given)	6.32

Structure (SMILES)	Percent Effect [%]
O=C(Cc1ccccn1)N1CCN(CC2CC2)c2ncccc2C1	6.38
COc1cccc(C2CC(=O)Nc3nc(N4CCOCC4)sc32)c1OC (stereo not given)	5.32
Cc1nccn1-c1cc(CNC(=O)C(C)(C)C)ccn1	2.15
CNS(=O)(=O)c1ccc(C(=O)N2CCCC2c2ccccc2)o1 (stereo not given)	6.4
Cc1csc(N2CCN(C(=O)Cc3ccsc3)CC2)n1	10.3
CN(Cc1cccc(F)c1)C(=O)CN1CCCC1CCc1ccccc1 (stereo not given)	1.07
CN(CC1(O)CCCCC1)C1CCCN(Cc2noc(C3CC3)n2)C1 (stereo not given)	4.43
Cc1cnnn1Cc1ncn2c1CN(Cc1cccs1)CCC2	2.16
CC(C)C(=O)NCCNc1nccc(-c2cc(C(=O)O)ccn2)n1	9.68
COCCN1CCC(CN(CC2CCCO2)C(=O)COC)CC1 (stereo not given)	3.16
CNC(=O)c1ccc(CN2CCC(N(C)Cc3noc(C)n3)C2)cc1 (stereo not given)	-1.91
O=C([C@H]1CN(CCc2ccccc2)C[C@H]2OCC[C@@H]12)N1CCCO1	2.08
O=C(Cc1ccsc1)N1C[C@@H]2CN(Cc3ccoc3)CCO[C@@H]2C1	0
Cn1c(Cn2cccn2)nnc1C1CCN(Cc2cccnc2N)CC1	-1.05
Cc1cc(C)n(CC2CCCCN2CC(=O)Nc2cccnc2)n1 (stereo not given)	0.546
COCc1nc(C(=O)N2CCCCC2Cn2cccn2)cs1 (stereo not given)	0.493
Cn1nnc2c1CCN(CC1CC1)C2COCc1ccccc1 (stereo not given)	9.57
COCC(c1cccc(C(F)(F)F)c1)N(C)C(=O)c1ccncc1 (stereo not given)	8.33
Cc1ccc(C(=O)NC2CCN(Cc3noc(CC(C)C)n3)CC2)s1	-3.23
CCN(C(=O)CS(=O)(=O)Cc1cc(Cl)c2c(c1)OCCCO2)C1CC1	3.45
